# Data as given in PubChem BioAssay.
# Active and inactive are the calls of the source. Unless noted, how the calls were made is not given here.
# What was measured:
# [1] = test system: Wnt5a (protein binding on small-molecule microarray); test: Wnt5a binders on small-molecule microarray, primary screen, biophysical, 635/667 nm fluorescence (AID 1142); conditions: 635 nm fluorescence, higher = more signal;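 further: fluorescence read at 667 nm with signal to noise per printed feature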
# [2] = cell viability in Huh7 cells, primary screen, cytotoxicity control for HCV replication inhibitor project, CellTiter-Glo luminescence, basal, 48 h (AID 1143); conditions: Huh7 HCV replicon, higher = more signal, called active from +8 up or from −8 down;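 further: Huh7 hepatoma cells carrying a hepatitis C replication reporter with no stimulus; test concentration not given here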
# [3] = P. aeruginosa biofilm formation inhibitors, primary screen, PAO1 strain, BacTiter-Glo luminescence, LB-PBS (AID 1144); conditions: 12 h, higher = more signal
# [4] = CREB reporter modulators without forskolin, primary screen, cell-based, PC12, CRE-LacZ reporter, unstimulated (AID 1145); conditions: no forskolin, luminescence, 4.5 h, higher = more signal, called active from +8 up or from −8 down
# [5] = CREB reporter modulators under forskolin, primary screen, cell-based, PC12, CRE-LacZ reporter, forskolin-stimulated (AID 1146); conditions: luminescence, 4.5 h, higher = more signal, called active from +8 up or from −8 down;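 further: PC12 cells with 6xCRE LacZ reporter stimulated by forskolin 10 µM; beta-galactosidase reporter signal reflecting CREB driven transcription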
# [6] = target: Streptavidin (Streptomyces avidinii) (UniProt P22629); test: streptavidin binders on small-molecule microarray, primary screen, artefact control for SMM compound annotation, biophysical, 635/667 nm fluorescence (AID 1147); conditions: streptavidin binding, higher = more signal;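 further: signal reflects streptavidin binding to arrayed compounds as a control protein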
# [7] = small-molecule binders of probe aInhba, primary screen, biochemical, small-molecule microarray, 635/667 nm fluorescence (AID 1148); conditions: higher = more signal;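 further: score merges 667nm spot fluorescence with signal-to-noise for antibody binding to printed compounds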
# Torsin-1A (Homo sapiens) [8] = target: Torsin-1A (Homo sapiens) (UniProt O14656); test: torsin A binders from cell lysate, primary screen, small-molecule microarray, wild-type, 635/667 nm (AID 1149); conditions: COS7 hTOR1A-WT lysate, 635 nm fluorescence, higher = more signal
# Torsin-1A (Homo sapiens) [9] = target: Torsin-1A (Homo sapiens) (UniProt O14656); test: small-molecule binders of mutant TOR1A in lysate, primary screen, cell lysate, small-molecule microarray, COS7 lysate, 635/667 nm fluorescence (AID 1150); conditions: COS7 hTOR1A mutant lysate, 635 nm fluorescence, higher = more signal;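 further: score pools 667 nm emission and signal to noise measuring lysate protein binding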
# [10] = test system: Sonic hedgehog protein (Shh); test: small-molecule binders of Shh protein, primary screen, biochemical, small-molecule microarray, 635/667 nm fluorescence (AID 1151); conditions: small-molecule microarray binding, 635 nm fluorescence; higher = more signal;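 further: Shh protein binding to compounds spotted on small-molecule microarray slides; score combines spot fluorescence intensity with signal-to-noise across triplicate slides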
# [11] = E. coli DRC41 culture turbidity changes, primary screen, E. coli filamentation inducer project, strain DRC41, OD650, 48 h (AID 1152);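 further: E. coli MC1000 strain DRC41 lacking acrAB efflux pump and sulA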; conditions: E. coli DRC41 (acrAB sulA), higher = more signal, called active from +8 up or from −8 down
# [12] = small-molecule binders of probe aLefty1, primary screen, biochemical, small-molecule microarray, 635/667 nm fluorescence (AID 1153); conditions: higher = more signal;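 further: score merges spot fluorescence with signal-to-noise ratio from the scanned slide images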
# [13] = PSAC antagonists in infected red cells, primary screen, cell-based, P. falciparum Indochina, OD700, 1 h (AID 1154); conditions: P. falciparum Indochina infected RBC osmotic lysis, higher = more signal, called active from +8 up or from −8 down
# [14] = PSAC antagonists in infected red cells, primary screen, cell-based, P. falciparum Indochina, OD700, 2 h (AID 1155);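 further: lysis reports solute entry through the parasite surface anion channel PSAC; channel blockers reduce lysis of infected cells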; conditions: P. falciparum Indochina infected erythrocytes, osmotic lysis OD700; higher = more signal, called active from +8 up or from −8 down
# [15] = osmotic lysis modulators in infected erythrocytes, primary screen, PSAC antagonist project, cell-based, P. falciparum Indochina, OD700, 3 h (AID 1156); conditions: higher = more signal, called active from +8 up or from −8 down
# [16] = PSAC antagonists in infected red cells, primary screen, cell-based, P. falciparum Indochina, OD700, 18 h (AID 1157); conditions: P. falciparum Indochina infected erythrocytes, osmotic lysis OD700, 18 h; higher = more signal, called active from +8 up or from −8 down
# [17] = modulators of S6 phosphorylation in cells, primary screen, cell-based, A549, cytoblot, luminescence, serum-stimulated (AID 1158); conditions: A549 phospho-S6 cytoblot, 5 h, higher = more signal;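 further: serum-stimulated A549 lung adenocarcinoma cells; signal is phosphorylated S6 detected by cytoblot immunostaining with HRP secondary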
# [18] = target: NADPH oxidase 2 (Homo sapiens) (UniProt P04839); test: NOX2-dependent H2O2 signal modulators, primary screen, NOX inhibitor project, cell-based, HEK293-NOX2, PMA-stimulated, Amplex Red fluorescence (AID 1159); conditions: 45 min, higher = more signal, called active from +8 up or from −8 down; further: test concentration not given here
# [19] = target: NADPH oxidase 4 (Homo sapiens) (UniProt Q9NPH5); test: NOX4-dependent H2O2 signal modulators, primary screen, NOX inhibitor project, cell-based, HEK293-NOX4, tetracycline-induced, Amplex Red fluorescence (AID 1160); conditions: 45 min, higher = more signal, called active from +8 up or from −8 down
# [20] = target: NADPH oxidase 5 (Homo sapiens) (UniProt Q96PH1); test: NOX5-dependent H2O2 signal modulators, primary screen, NOX inhibitor project, cell-based, HEK293-NOX5, Amplex Red fluorescence (AID 1161); conditions: HEK293-NOX5, ionomycin, 45 min, higher = more signal
# Sequence of NADPH oxidase 5 (Homo sapiens) (Q96PH1 whole entry, looked up): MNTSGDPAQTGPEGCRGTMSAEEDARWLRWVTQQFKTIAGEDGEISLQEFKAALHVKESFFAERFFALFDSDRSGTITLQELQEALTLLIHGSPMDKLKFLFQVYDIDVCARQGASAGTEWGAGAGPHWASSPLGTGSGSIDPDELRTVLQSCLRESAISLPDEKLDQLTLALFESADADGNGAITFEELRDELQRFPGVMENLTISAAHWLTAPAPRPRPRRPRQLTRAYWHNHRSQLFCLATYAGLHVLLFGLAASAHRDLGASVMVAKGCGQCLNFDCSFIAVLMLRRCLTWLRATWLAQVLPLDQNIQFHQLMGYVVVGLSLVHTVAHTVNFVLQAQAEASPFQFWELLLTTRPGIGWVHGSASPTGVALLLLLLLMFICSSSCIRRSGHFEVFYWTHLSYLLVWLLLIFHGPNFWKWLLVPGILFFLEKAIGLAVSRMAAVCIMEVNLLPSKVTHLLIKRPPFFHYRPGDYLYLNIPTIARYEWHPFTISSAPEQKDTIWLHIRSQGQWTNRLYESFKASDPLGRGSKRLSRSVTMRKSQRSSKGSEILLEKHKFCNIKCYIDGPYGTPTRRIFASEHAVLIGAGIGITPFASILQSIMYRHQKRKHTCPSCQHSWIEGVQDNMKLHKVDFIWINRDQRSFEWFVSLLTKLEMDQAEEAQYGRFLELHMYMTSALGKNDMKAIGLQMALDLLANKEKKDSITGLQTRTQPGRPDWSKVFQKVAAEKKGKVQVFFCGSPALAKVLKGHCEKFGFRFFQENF
# Sequence of Torsin-1A (Homo sapiens) (O14656 whole entry, looked up): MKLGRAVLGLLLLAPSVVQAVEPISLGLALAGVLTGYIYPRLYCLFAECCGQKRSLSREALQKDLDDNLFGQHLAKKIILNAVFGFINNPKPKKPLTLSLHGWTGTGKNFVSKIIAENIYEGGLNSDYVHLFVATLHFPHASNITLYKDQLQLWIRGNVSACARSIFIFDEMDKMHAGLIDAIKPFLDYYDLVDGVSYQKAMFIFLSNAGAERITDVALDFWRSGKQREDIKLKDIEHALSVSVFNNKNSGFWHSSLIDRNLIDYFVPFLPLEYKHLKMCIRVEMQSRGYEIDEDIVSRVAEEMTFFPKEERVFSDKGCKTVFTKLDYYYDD
# Sequence of Streptavidin (Streptomyces avidinii) (P22629 whole entry, looked up): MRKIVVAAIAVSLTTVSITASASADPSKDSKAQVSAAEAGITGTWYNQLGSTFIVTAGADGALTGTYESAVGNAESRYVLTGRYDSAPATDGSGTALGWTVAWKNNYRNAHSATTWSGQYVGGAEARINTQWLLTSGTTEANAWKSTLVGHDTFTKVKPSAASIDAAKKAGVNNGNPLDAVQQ
# Sequence of NADPH oxidase 2 (Homo sapiens) (P04839 whole entry, looked up): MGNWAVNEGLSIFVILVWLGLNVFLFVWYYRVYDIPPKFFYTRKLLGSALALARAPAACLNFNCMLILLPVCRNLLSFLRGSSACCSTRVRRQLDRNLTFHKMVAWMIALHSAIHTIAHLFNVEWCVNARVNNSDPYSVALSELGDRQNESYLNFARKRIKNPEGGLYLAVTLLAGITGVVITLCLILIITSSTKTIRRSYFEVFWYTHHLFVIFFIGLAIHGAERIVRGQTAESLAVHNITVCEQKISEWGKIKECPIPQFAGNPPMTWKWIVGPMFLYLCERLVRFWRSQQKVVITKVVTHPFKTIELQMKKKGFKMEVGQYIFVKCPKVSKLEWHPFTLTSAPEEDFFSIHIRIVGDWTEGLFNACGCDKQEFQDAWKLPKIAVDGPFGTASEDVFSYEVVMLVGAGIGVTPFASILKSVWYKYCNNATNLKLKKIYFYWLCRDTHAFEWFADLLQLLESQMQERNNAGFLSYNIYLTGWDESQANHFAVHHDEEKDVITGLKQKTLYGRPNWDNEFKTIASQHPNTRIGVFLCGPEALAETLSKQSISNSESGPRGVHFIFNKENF
# Sequence of NADPH oxidase 4 (Homo sapiens) (Q9NPH5 whole entry, looked up): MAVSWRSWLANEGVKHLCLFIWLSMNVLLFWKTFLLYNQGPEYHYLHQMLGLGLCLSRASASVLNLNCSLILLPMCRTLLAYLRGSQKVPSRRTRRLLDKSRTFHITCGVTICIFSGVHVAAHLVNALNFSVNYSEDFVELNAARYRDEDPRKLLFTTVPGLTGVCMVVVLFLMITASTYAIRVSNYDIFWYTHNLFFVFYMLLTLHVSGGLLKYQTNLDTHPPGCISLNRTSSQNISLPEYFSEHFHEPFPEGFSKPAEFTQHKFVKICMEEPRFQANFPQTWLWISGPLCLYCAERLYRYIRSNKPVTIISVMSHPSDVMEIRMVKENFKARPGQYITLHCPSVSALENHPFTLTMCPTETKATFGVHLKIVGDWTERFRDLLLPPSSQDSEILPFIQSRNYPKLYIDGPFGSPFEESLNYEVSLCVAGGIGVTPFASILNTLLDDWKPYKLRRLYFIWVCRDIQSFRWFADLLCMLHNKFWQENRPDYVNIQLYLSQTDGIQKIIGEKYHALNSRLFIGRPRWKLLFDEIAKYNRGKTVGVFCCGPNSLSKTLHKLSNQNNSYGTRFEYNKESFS
SMILES,composite z-score [1],z-score [2],z-score [3],z-score [4],z-score [5],composite z-score [6],composite z-score [7],composite z-score (Torsin-1A (Homo sapiens) [8]),composite z-score (Torsin-1A (Homo sapiens) [9]),composite z-score [10],z-score [11],composite z-score [12],z-score [13],z-score [14],z-score [15],z-score [16],z-score [17],z-score [18],z-score [19],z-score [20]
CCOC(=O)c1cn(C[C@H](Cc2ccccc2)NC(=O)N[C@H](CO)CCc2oc(C(C)=O)c(C(=O)OC)c2C(=O)OC)nn1,0.0532,-2.84 (inactive),0.279 (inactive),1.4 (inactive),-0.158 (inactive),0.486,-0.0762,0.439,0.692,1.63,-0.427 (inactive),0.143,1.14 (inactive),-1.06 (inactive),0.661 (inactive),-0.473 (inactive),0.0878,-3.04 (inactive),-3.25 (inactive),-1.9
[N-]=[N+]=Nc1ccccc1C[C@@]1(C(=O)NCc2ccccc2)N=C(c2ccc(OCCCO)cc2)O[C@@H]1c1ccccc1N=[N+]=[N-],0.897,-5.79 (inactive),-0.424 (inactive),0.596 (inactive),-2.3 (inactive),0.905,0.767,0.123,0.388,0.473,0.0484 (inactive),0.399,31.4 (active),24.3 (active),2.08 (inactive),0.984 (inactive),1.38,-4.79 (inactive),-2.16 (inactive),-1.67
COC(=O)[C@H](Cc1ccccc1)N1CC2=CCCC=C[C@@H]2[C@H]1[C@H](O)Cc1ccccc1,-0.0279,-1.02 (inactive),1.09 (inactive),2.4 (inactive),1.07 (inactive),0.916,-0.0332,-0.214,-0.371,0.848,-0.53 (inactive),0.315,1.31 (inactive),0.492 (inactive),0.429 (inactive),0.256 (inactive),-0.232,-0.286 (inactive),-0.477 (inactive),-0.647
CC(C)N1C(=O)c2ccccc2[C@](C)(C(=O)NCC(F)(F)F)[C@@H]1c1ccc(CO)cc1,-0.218,-0.167 (inactive),0.633 (inactive),0.414 (inactive),-0.0278 (inactive),-0.913,0.0516,-0.978,0.33,-0.982,0.481 (inactive),0.402,0.834 (inactive),-0.0162 (inactive),-0.377 (inactive),-0.16 (inactive),0.0308,0.91 (inactive),0.89 (inactive),0.783
C=C(C)[C@@H]1CC=C(C(O)C2C=CC3C(=O)N(C)C(=O)C3N2Nc2ccc([N+](=O)[O-])cc2[N+](=O)[O-])CC1 (stereo not given in full),0.291,-0.181 (inactive),0.0728 (inactive),2.16 (inactive),0.386 (inactive),0.707,-0.0762,0.414,1.14,0.413,-1.03 (inactive),0.807,22.8 (active),6.33 (inactive),0.0383 (inactive),1.46 (inactive),-1.42,-0.188 (inactive),0.811 (inactive),2.85
O=C1C=C(c2ccccc2)C(=O)C2=C1CC([C@H]1Oc3ccccc3S(=O)(=O)N3CCC[C@@H]13)=CC2,-0.0842,-6.3 (inactive),0.497 (inactive),4.67 (inactive),20.1 (active),0.429,-0.235,-0.295,-0.495,-0.0231,-0.0139 (inactive),-0.101,2.36 (inactive),0.445 (inactive),-0.299 (inactive),0.0841 (inactive),-0.154,-0.368 (inactive),-3.24 (inactive),-2.66
C=C(COC)C(=O)CC[C@H](OC(=O)c1cccnc1)c1ccc(OCCO)cc1,0.965,-2.1 (inactive),0.385 (inactive),1.54 (inactive),0.755 (inactive),0.257,0.103,0.613,1.43,2.4,-0.367 (inactive),-0.285,9.54 (active),1.2 (inactive),0.247 (inactive),0.553 (inactive),-0.271,-0.253 (inactive),0.592 (inactive),-1.26
C=CCOC(=O)[C@@H]1[C@H]2C(=O)O[C@H](c3ccccc3)[C@H](c3ccccc3)N2[C@H](c2ccc(OCCOC(=O)[C@H]3C[C@H]4C(=O)N[C@@H](CCCCN(C)C)C(=O)N4[C@H]3c3ccc(O)cc3)cc2)[C@@]12C(=O)Nc1ccc(I)cc12,0.374,-1.29 (inactive),-0.852 (inactive),-0.118 (inactive),2.13 (inactive),0.433,0.0895,1.18,0.9,1.98,-1.09 (inactive),0.0313,-0.202 (inactive),0.422 (inactive),3.69 (inactive),-0.116 (inactive),-1.34,1.6 (inactive),0.182 (inactive),0.946
